Data on nine compounds can be found in PubChem BioAssay.

The structures appear in SMILES notation. Activity calls are given as the source filed them.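 The calls were made as follows, unless noted: active = fluorescence slope after compound addition differing from the mean of all screened samples at 99.7% confidence, in either direction; inactive = the rest.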

Broadly, the inhibition is the relative decrease from the control value, in per cent.

The nature of assay [1]: inhibitors of TNFa-induced NFkB p65 translocation, primary screen, imaging, HUVEC, MLSMR starter and 10KST1 sets (AID 438;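 active = inhibition above 20% together with a positive visual image hit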;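 also: compound added about 3h40 before a 20 min TNFalpha stimulation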;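 as to inhibition: signal is the nuclear over cytoplasmic p65 intensity ratio per well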). Particulars: HUVEC TNFa-induced p65 nuclear translocation; cell count: measured here: nuclei count (cytotoxicity indicator), at 2.08 µM; inhibition: at 2 µM, stronger effect = higher value, 0% TNFa-plus-vehicle, 100% no-TNFa wells.
A short description of assay [2]: inhibitors of mutant huntingtin aggregation, primary screen, imaging, exon1htt(103Q)mCFP cells, high-content imaging (AID 483;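 active = visual image review flags a hit and inhibition of aggregation exceeds 20%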;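 also: compound exposure lasted 3 days before fixation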;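 as to nuclei count: percent of the per-plate median nuclei count of sample wells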). The settings on record: exon1htt(103Q)mCFP cell line, aggregate imaging, at 2 µM; inhibition of aggregation: stronger effect = higher value; nuclei count: measured here: cell count, toxicity.
A short description of assay [3]: inhibitors of E-selectin induction by TNFa, primary screen, imaging, HUVEC, immunofluorescence, MLSMR starter and 10KST1 sets (AID 487;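 active = visually confirmed hit in the image check and inhibition above 20%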;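 as to inhibition: signal is fraction of cell area covered by stained E-selectin grains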;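 as to nuclei count: 100% = median nuclei count of all wells on the same plate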). Particulars: HUVEC TNFalpha-induced E-selectin immunofluorescence imaging, at 2 µM; inhibition: stronger effect = higher value; nuclei count: measured here: cell number, toxicity.
The target in assay [4] is Voltage-gated potassium channel subunit beta-2 (Rattus norvegicus) (UniProt P62483). The experiment in a line: KvBeta enzyme negative modulators, primary screen, biochemical, NADPH fluorescence (AID 622;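 active = fluorescence slope higher than the sample average by over 3 SD, cut at about -0.22 in these data, passing the limit was not always enough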;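 also: slope of raw intensity against log time taken from 70 to 1610 s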). The settings on record: recombinant KvBeta, 4-cyanobenzaldehyde reduction, at 10 µM, stronger effect = higher value.
Sequence of Voltage-gated potassium channel subunit beta-2 (Rattus norvegicus) (P62483 whole entry, looked up): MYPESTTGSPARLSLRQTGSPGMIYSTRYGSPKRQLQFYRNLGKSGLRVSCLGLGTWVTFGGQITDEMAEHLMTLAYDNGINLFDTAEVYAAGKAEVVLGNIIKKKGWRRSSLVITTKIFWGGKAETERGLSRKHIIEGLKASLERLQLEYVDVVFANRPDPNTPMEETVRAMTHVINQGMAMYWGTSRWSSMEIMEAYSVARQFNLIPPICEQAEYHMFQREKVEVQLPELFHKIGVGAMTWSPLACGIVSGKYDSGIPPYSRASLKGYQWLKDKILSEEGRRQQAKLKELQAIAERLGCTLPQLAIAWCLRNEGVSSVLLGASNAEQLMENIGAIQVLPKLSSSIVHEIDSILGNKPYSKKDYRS
The target is the same in assay [5]. The experiment in a line: KvBeta positive modulators, primary screen, biochemical, NADPH fluorescence (AID 623;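 active = NADPH fluorescence slope more negative than the mean of all samples by about 3 SD, 99.7% confidence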;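 also: fluorescence intensity change per second fitted from 20 to 320 s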). The settings on record: Recombinant KvBeta, NADPH fluorescence decrease slope, 10 min; at 10 µM; stronger effect = lower value.
Assay [6] deals with Alpha-2C adrenergic receptor (Homo sapiens) (UniProt P18825). The experiment in a line: modulators of alpha2C/GIRK thallium flux, primary screen, cell-based, HEK293 alpha2C/GIRK1/2 (AID 624).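 Also: slope of fluorescence ratio to pre-addition baseline per second over 15 to 24 s.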 Particulars: thallium flux BTC fluorescence, at 10 µM, actives lie on both sides.
Sequence of Alpha-2C adrenergic receptor (Homo sapiens) (P18825 whole entry, looked up): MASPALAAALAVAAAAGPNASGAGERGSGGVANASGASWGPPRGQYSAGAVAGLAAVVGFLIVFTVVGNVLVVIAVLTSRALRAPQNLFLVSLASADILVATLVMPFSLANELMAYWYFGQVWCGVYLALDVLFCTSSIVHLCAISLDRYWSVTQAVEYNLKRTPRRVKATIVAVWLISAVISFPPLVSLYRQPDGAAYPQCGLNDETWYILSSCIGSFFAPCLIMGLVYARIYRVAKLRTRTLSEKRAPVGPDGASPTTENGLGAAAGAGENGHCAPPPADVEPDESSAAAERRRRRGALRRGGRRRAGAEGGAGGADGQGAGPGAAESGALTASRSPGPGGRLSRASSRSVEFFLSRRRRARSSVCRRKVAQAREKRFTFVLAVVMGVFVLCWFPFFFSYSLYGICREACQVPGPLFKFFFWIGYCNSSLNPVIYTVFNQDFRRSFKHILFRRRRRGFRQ
A short description of assay [7]: inhibitors of Sendai virus-induced IRF3 signaling, primary screen, TLR/RLR signaling modifier project, cell-based, Sendai virus stimulus, luciferase, 10K MLSCN set (AID 602276;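 active = inhibition at or above 50% at 10 µM; inactive = inhibition below 50%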;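 also: firefly luciferase from ISG56 promoter only with Renilla not read in this screen; 0% = Sendai virus plus DMSO and 100% = medium plus DMSO without virus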). Particulars: HEK293 RL24 IRF3 luciferase reporter, at 10 µM, stronger effect = higher value.
Assay [8] is described as follows: inhibitors of poly I:C-induced TLR3 signaling, primary screen, cell-based, poly I:C stimulus, luciferase, 10K MLSCN set (AID 602277;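 active = inhibition of the reporter signal at or above 50%; inactive = inhibition below 50%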). Particulars: HEK293-TLR3 RL24 IRF3 luciferase reporter, at 10 µM, stronger effect = higher value. On the technique in general: A reporter such as luciferase makes a cellular process visible.

As to `COC(=O)c1nc(N)sc1-c1ccccc1`, the cell count in assay [1] is 592. Further, the inhibition in assay [1] is 7.2% (inactive); in assay [3], 4.8% (inactive); in assay [7], 11.7% (inactive); in assay [8] it was 37.7% (inactive). Moreover, the inhibition of aggregation in assay [2] was 9.3% (inactive). The nuclei count in assay [2] amounted to 99.9%; in assay [3], 101%. Besides, in assay [4], the fluorescence slope is -0.352 (inactive). Besides, the NADPH fluorescence slope in assay [5] is 2.3e-05 (inactive). Moreover, in assay [6], the slope was 0.00535 (inactive).

Regarding `CCn1cc(SCC(=O)NCC2CCCO2)c2ccccc21` (centres undefined), the cell count in assay [1] is 692. Besides, the inhibition in assay [1] is -20.6% (inactive); in assay [3] it was -8.7% (inactive); in assay [7] it was 3.88% (inactive); in assay [8], 15.1% (inactive). Besides, the inhibition of aggregation in assay [2] is 8.9% (inactive). Also, the nuclei count was determined as 112% in assay [2] and 102% in assay [3]. The fluorescence slope in assay [4] is -0.4 (inactive). The NADPH fluorescence slope in assay [5] is -4.5e-05 (inactive). Moreover, in assay [6], the slope is 0.00573 (inactive).

With `Cc1cc(C)c(C(=O)Nc2ccc(S(=O)(=O)Nc3onc(C)c3C)cc2)c(C)c1`, in assay [1], the cell count turned out to be 680. In addition, the inhibition in assay [1] was 0.3% (inactive); in assay [3], -36.9% (inactive); in assay [7], 18.6% (inactive); in assay [8], 22.1% (inactive). In addition, the inhibition of aggregation in assay [2] is -6.2% (inactive). Also, the nuclei count in assay [2] was 113%; in assay [3], 114%. Further, in assay [4], the fluorescence slope is -0.493 (inactive). In assay [5], the NADPH fluorescence slope was -2.1e-05 (inactive). Also, the slope in assay [6] was 0.00709 (inactive).

Regarding `O=C(Oc1ccc2c(c1)CCC2)N1CCOCC1`, the cell count in assay [1] amounted to 360. In addition, the inhibition in assay [1] was 5.5% (inactive); in assay [3], 21.8% (inactive); in assay [7], -63.8% (inactive); in assay [8], -185% (inactive). Also, in assay [2], the inhibition of aggregation was 6.4% (inactive). Besides, the nuclei count is 88.2% in assay [2] and 81.4% in assay [3]. Besides, the fluorescence slope in assay [4] was -0.393 (inactive). Besides, in assay [5], the NADPH fluorescence slope is 8.5e-06 (inactive). Further, the slope in assay [6] was 0.00612 (inactive).

For the compound `CCOC(=O)N1CCC(NC(=O)C2CCCN(C(=O)c3cc4sccc4n3C)C2)CC1` (centres undefined), the cell count in assay [1] came out at 762. Further, the inhibition is -5.8% (inactive) in assay [1], -71.5% (inactive) in assay [3], 2.87% (inactive) in assay [7] and 25.3% (inactive) in assay [8]. Further, the inhibition of aggregation in assay [2] is -4.7% (inactive). The nuclei count in assay [2] is 127%; in assay [3] it was 123%. Moreover, in assay [4], the fluorescence slope was -0.556 (inactive). Further, in assay [5], the NADPH fluorescence slope was -4.1e-05 (inactive). Moreover, the slope in assay [6] is 0.00546 (inactive).

Consider `Cc1cc(C)cc(NS(=O)(=O)c2ccc3[nH]c(=O)[nH]c3c2)c1`, for which, in assay [1], the cell count stood at 378. The inhibition in assay [1] was -5.5% (inactive); in assay [3], -23.4% (inactive); in assay [7] it was 16.1% (inactive); in assay [8], 36.9% (inactive). For the same compound, the inhibition of aggregation in assay [2] is 2.4% (inactive). Also, the nuclei count came to 112% in assay [2] and 115% in assay [3]. Also, the fluorescence slope in assay [4] was -0.392 (inactive). In addition, the NADPH fluorescence slope in assay [5] is 4.9e-07 (inactive). Besides, in assay [6], the slope was 0.00328 (inactive).

Take `CC(=O)Nc1cccc(NC(=O)CSc2nn3c(=O)c(C)nnc3s2)c1`: the cell count in assay [1] was 577. Also, the inhibition was 5.2% (inactive) in assay [1], -0.3% (inactive) in assay [3], 2.45% (inactive) in assay [7] and 20.4% (inactive) in assay [8]. Besides, in assay [2], the inhibition of aggregation is 9.9% (inactive). The nuclei count in assay [2] was determined as 97.9%; in assay [3] it was 95.8%. For the same compound, the fluorescence slope in assay [4] is -0.454 (inactive). Besides, the NADPH fluorescence slope in assay [5] is -5.9e-05 (inactive). Besides, the slope in assay [6] was 0.00534 (inactive).

In the case of `O=C(CN(Cc1ccc(F)cc1)C(=O)Cn1nnc2ccccc21)NCC1CCCO1` (centres undefined), in assay [1], the cell count came out at 438. Further, the inhibition is -6.8% (inactive) in assay [1], -33% (inactive) in assay [3], 13.2% (inactive) in assay [7] and 26.1% (inactive) in assay [8]. For the same compound, the inhibition of aggregation in assay [2] is 5.8% (inactive). The nuclei count in assay [2] turned out to be 107%; in assay [3], 84%. In assay [4], the fluorescence slope is -0.434 (inactive). For the same compound, the NADPH fluorescence slope in assay [5] was 7.2e-05 (inactive). Besides, in assay [6], the slope is 0.00612 (inactive).

For `Clc1c(CSc2nc3ccccc3o2)nc2sccn12`, the cell count in assay [1] was found to be 651. The inhibition in assay [1] is 7.3% (inactive); in assay [3], -149% (inactive); in assay [7] it was -56.6% (inactive); in assay [8] it was -207% (inactive). For the same compound, the inhibition of aggregation in assay [2] is 7.5% (inactive). Also, the results for the nuclei count in assay [2] and in assay [3] were 99.8% and 89.3%, respectively. Besides, the fluorescence slope in assay [4] was -0.507 (inactive). The NADPH fluorescence slope in assay [5] was -4.4e-05 (inactive). Moreover, the slope in assay [6] is 0.00562 (inactive).
